Reference: PubChem BioAssay (NCATS)
Records with an inconclusive call do not appear. Entries that show only a call come without a potency. Calls of active or inactive are those of the source. The call rests on the fitted dose curve; in most records, active means well fitted inhibition curve with a large enough effect; inconclusive means small, poorly fitted or top-dose-only effect; inactive means flat fitted curve, though single readings scatter.

The molecules below were run against Calcium and integrin-binding protein 1 (Homo sapiens) (UniProt Q99828) (assay: Primary qHTS for Identification of Calcium Integrin Binding Protein 1 (CIB1) Competitor (AID 1508620;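 further: GST tagged CIB1 binding a fluorescein labelled alphaIIb integrin peptide tracer; top concentration of the series differs between compounds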)). Settings: CIB1-GST / FITC-alphaIIb peptide fluorescence polarization; series mostly up to 57.7 µM.
Method in brief: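 CIB1-GST (1 uM final) and compound incubated 15 min at room temperature before adding FITC-alphaIIb peptide tracer (100 nM final). Competition for binding read by fluorescence polarization (ex 480, em 540) after another 15 min at room temperature.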

Sequence of Calcium and integrin-binding protein 1 (Homo sapiens) (Q99828 whole entry, looked up): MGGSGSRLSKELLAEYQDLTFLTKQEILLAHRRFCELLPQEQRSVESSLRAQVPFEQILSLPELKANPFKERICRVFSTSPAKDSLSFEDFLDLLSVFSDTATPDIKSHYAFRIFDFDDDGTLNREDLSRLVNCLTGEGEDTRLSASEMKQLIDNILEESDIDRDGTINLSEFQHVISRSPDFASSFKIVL

Compound	Potency
CC1CCC2C(C)(C)C(O)CCC2(C)C12Cc1c(O)cc3c(c1O2)C(N)=NC3 (stereo not given)	inactive
Cc1cc(C)cc(NC(=O)Cc2ccc(OC(C)(C)C(=O)O)cc2)c1	inactive
O=C(O)C[C@@H](NC(=O)c1cc(-c2ccc(-c3ccncc3)cc2)cs1)c1ccccc1	inactive
C=CC1(C)C=C2C(O)CC3C(C)(C(=O)O)CCCC3(C)C2CC1 (stereo not given)	inactive
O=C1CC(c2ccc([N+](=O)[O-])cc2)=NN1c1ccccc1	inactive
Cc1cn2c(N)c(Cl)cc(C(=O)NCC3CCN(CC(C)C)CC3)c2n1	inactive
COc1cc(/C=C/C(=O)OC2[C@H](O)CC(O)(C(=O)O)C[C@H]2O)ccc1O (stereo not given in full)	inactive
CC(C)CC(=O)OC[C@H]1O[C@@](COC(=O)CC(C)C)(O[C@H]2O[C@H](CO)[C@@H](O)[C@H](O)[C@H]2OC(=O)CC(C)C)[C@@H](OC(=O)CC(C)C)[C@@H]1O	inactive
O=C(Nc1cccnn1)N1CCC(=Cc2cccc(Oc3ccc(C(F)(F)F)cn3)c2)CC1	inactive
Cc1onc(-c2ccccc2)c1C(=O)N[C@@H]1C(=O)N2[C@@H]1SC(C)(C)[C@@H]2C(=O)O	inactive
CC12CCC3C(C)(C)C(O)CCC3(C)C1Cc1c(oc(C(=O)O)cc1=O)O2 (stereo not given)	inactive
CC(C)CC(=O)n1cc(C(N)=O)c(=O)cc1C(O)c1ccccc1 (stereo not given)	inactive
COC(=O)c1cc(CN2CCN(C(=N)N)CC2)cc(C(=O)N2CCN(C(=O)c3ccc(C(=N)N)cc3)CC2)c1	inactive
O=c1c2ccccc2nc2n1CCC2O (stereo not given)	inactive
O=C(c1ccc(C#Cc2cccc(F)c2)cn1)N1CC2CC2C1 (stereo not given)	inactive
